# Laboratory results taken from PubChem BioAssay (NCI).
# Compounds without any hit were thinned out: in the full panel of roughly 83,000, 20% have a hit.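 In brief: 96-well plates, 48 h treatment, single concentration, percent growth endpoint.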 A number with no mark means an inactive call. Calls of active or inactive are those of the source. Rule for the calls: active = growth percent below 10; inactive = the rest.
# Tested on: HL-60(TB) leukemia
# Experiment: NCI-60 one-dose screen, 48 h (100 = growth as untreated, 0 = no growth, -100 = all killed)
# Conditions: 10 µM unless noted
row,SMILES,growth
1,N#Cc1cccc(/C(N)=N/C(N)=N/c2nc3ccccc3s2)c1,4.28% (active)
2,Nc1c(C(=O)Nc2ccc(C(F)(F)F)cc2)sc2nc(-c3cnccn3)cc(-c3cccs3)c12,51.9%
3,CN1CCN(c2ccc(Nc3nc(NCCNS(=O)(=O)c4ccccc4)c4sccc4n3)cc2)CC1,103%
4,Cc1ccc(-n2cc(/C=N/NC(=O)c3nc(N)n[nH]3)c(-c3ccc(S(C)(=O)=O)cc3)n2)cc1,95.1%
5,CCCCCc1ccc(S(=O)(=O)Nc2cc(-c3csc(NC(=O)CN4CCN(C)CC4)n3)ccc2OC)cc1,-52.4% (active)
6,COc1cc(-c2nc(SCCC(C)C)nc(NNC(=O)c3ccncc3)c2C#N)cc(OC)c1OC,116%
7,O=C(CCn1c[n+](CC(=O)c2ccc(F)cc2)c2ccccc21)Nc1cccc2cccnc12,36.7%
8,C#Cc1nc(C2=C(C)C(=O)/C(=N/OC(C)=O)C2)cs1,20.4%
9,Nc1nc(-c2cccc([N+](=O)[O-])c2)c(N=Nc2ccccc2[N+](=O)[O-])s1,96.5%
10,C#C[C@]1(O)CC[C@H]2[C@@H]3CC=C4c5sc(Nc6ccncc6)nc5CC[C@]4(C)[C@H]3CC[C@@]21C,-24% (active)
11,CN(C)C(=O)c1cc(-c2ccc3ncnc(NCc4ccccc4)c3c2)cnc1N,116%
12,COc1ccc(-c2nc3cc(Cl)c(Cl)cc3n2CC(=O)N=Nc2c(O)[nH]c3ccc(OC)cc23)cc1,86.3%
13,Cc1ccc2c(n1)C(=O)C(Cl)=C(Nc1cc(C(F)(F)F)cc(C(F)(F)F)c1)C2=O,40.7%
14,C[C@@H]1C[C@H]2C(=O)O[C@@H](C)C(NC(=O)[C@H](Cc3cc(F)cc(F)c3)NC(=O)Nc3ccc(C4CC4)cc3F)C(=O)N3CCC[C@H]3C(=O)N3CCCC[C@H]3C(=O)N[C@@H](CO)C(=O)N2C1 (stereo partly drawn),11.5%
15,COc1cccc2c1CN(C(=O)c1ccc(O)c(C(=O)N3Cc4ccc(OCCC[P+](c5ccccc5)(c5ccccc5)c5ccccc5)cc4C3)c1)C2,41.3%
16,COc1ccc2sc(NC(=O)CCCCCCNC(=O)C(O)(O)C(F)(F)F)nc2c1,11.8%
17,CN1CCN(CC#CCn2c3c(c4ccccc42)C[C@]2(C)[C@H]4CC=C5[C@@H]6CC(C)(C)CC[C@]6(C(=O)N6CCOCC6)CC[C@@]5(C)[C@]4(C)CC[C@H]2C3(C)C)CC1,16.2%

row,SMILES,growth
1,O=C(CCCN1C(=O)/C(=C/c2ccccc2F)SC1=S)N1CCOCC1,93.5%
2,CCO/C=N/C1=C(C#N)C(c2ccc(F)cc2)c2sc3c(C)cccc3c2O1 (stereo not drawn),-22.8% (active)
3,O=C(CN1CCN(c2cc(=O)[nH]c3ccc(F)cc23)CC1)N(c1ccccc1)c1ccccc1,106%
4,CNC(=O)c1cc(-n2ccc3cc(NC(=O)Nc4ccc(N5CCOCC5)c(C(F)(F)F)c4)ccc32)ccn1,-37.1% (active)
5,O=[N+]([O-])c1ccc(-c2nnc(SCc3ccc(O)c4ncccc34)n2-c2ccccc2)cc1,32.5%
6,COc1ccccc1/C=C/C=N/NC1=NC2C(S1)N(C)C(=O)N2C (stereo not drawn),-22.1% (active)
7,CC(C)(C)Nc1nc2c(OCCc3ccccc3)cccn2c1-c1cccc(Oc2ccccc2)c1,0.841% (active)
8,Clc1ccc2c(NCCCN3CCOCC3)c3oc4ccccc4c3nc2c1,37.9%
9,Cc1c(C(=O)/C=C/c2ccc(Cl)cc2)nnn1-c1ccc2oc(=O)ccc2c1,92.9%
10,CN(c1ccc(Cl)cc1)S(=O)(=O)c1ccc(-c2cnc(C3CC3)o2)cc1,-15.9% (active)
11,O=C1NC(=C(Cl)Cl)/C(=N/S(=O)(=O)N2CCCCC2CC2(C(F)(F)F)N=N2)N1 (stereo not drawn),1.49% (active)
12,CC(=O)O[C@@H]1C(=O)N(c2cnccn2)[C@H]1c1ccccc1[N+](=O)[O-],-30.4% (active)
13,CCCn1cnc2c(c1=N)C(c1ccc(Cl)cc1)c1sc3c(CC)cccc3c1O2 (stereo not drawn),0.217% (active)
14,O=C(COc1ccc(/C=C2\C(=O)Nc3ccc(Cl)cc32)cc1)Nc1ccc(Cl)cc1,57.6%
15,COc1ccc(/C=N/NC(=O)c2[nH]c3ccc(Br)cc3c2-c2ccccc2)s1,-44.2% (active)
16,CN(C)CCNc1ccc2ncc(C#Cc3cncc(C(=O)Nc4ccc(CN5CCN(C)CC5)c(C(F)(F)F)c4)c3)n2n1,-32.1% (active)
